Tg IFNy HTS: T. gondii growth inhibition with IFN-gamma, primary screen, cell-based; activity change, negative = inhibition, % (no concentration beside the values); hit rate 3.8% among 69,000; Toxoplasma gondii growth in IFN-gamma-treated host cells; hits give low values; in the data active means activity change below about -70%, passing the limit was not always enough;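 further: host cells are HeLa cells infected with Toxoplasma gondii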
Large screens that a line does not name were inactive; ! = a repeat was not active. The full list was thinned out, with hits kept by preference.

Cc1nc(OCC(=O)Nc2ccc(C)c(F)c2)c2ccccc2n1	none
CC(=O)N1CCC2(CC1)OC(=O)C(C)=C2C(=O)NCCCN1CCCC1	none
OC(CN1CCN(c2ncccn2)CC1)c1ccc(F)cc1 (centres undefined)	none
C=CCOCc1cncc2c1CCN(C(=O)c1ccncc1)C2	none
CN1C(=O)C2(NCCc3c2[nH]c2ccc(Cl)cc32)c2cc(Br)ccc21 (centres undefined)	none
O=C(COc1cccc(-n2cnnc2)c1)N1CCOCC1	Tg IFNy HTS -85
CC1=C(C(=O)NCCCc2ccccc2)C2(CCN(Cc3ccccc3)CC2)OC1=O	none
Cc1cc(C)n(Cc2nc(-c3ccc(NC(=O)c4ccc5c(c4)OCO5)cc3)oc2C)n1	Tg IFNy HTS -97.9
CC(=O)N(C)Cc1ncn2c1CN(C(=O)C1CCCO1)CCC2 (centres undefined)	none
COc1ccc2[nH]cc(CCNC(=O)c3sc4ncccc4c3-n3cccc3)c2c1	none
CCOC(=O)c1[nH]c2cc(Cl)cc(Cl)c2c1CCC(=O)O	none
CC(C)C[C@@H](C=O)NC(=O)[C@H](CC(C)C)NC(=O)[C@H](CC(C)C)NC(=O)OCc1ccccc1	Tg IFNy HTS -81
C[C@@H]1CN([C@@H](C)CO)S(=O)(=O)c2ccc(C#Cc3cccc(F)c3)cc2O[C@@H]1CN(C)S(=O)(=O)c1cn(C)cn1	none
Cc1ccc(NC(=O)Cn2ncc3c(N4CCCC4)ncnc32)cc1Cl	none
COC(=O)c1c(NCc2ccc(C(F)(F)F)cc2)c2cc(F)ccc2[nH]c1=O	none
CC(C)c1nn(-c2ccccc2)c2c1C(c1ccoc1)CC(=O)N2 (centres undefined)	none
CCN1CCN(CCNC(=O)c2csc(-c3ccc(N4CCCC4)nc3)n2)CC1	Tg IFNy HTS -81
COc1cc(C(=O)NCCc2csc(-c3cccc(C)c3)n2)cc(OC)c1OC	none
Cc1c(NCc2cccnc2)cccc1C(=O)N1C[C@@H](C)O[C@@H](C)C1	Tg IFNy HTS -83
CSc1ccc(C2c3[nH]c4ccccc4c3CCN2C(=O)c2cccc(Cl)c2)cc1 (centres undefined)	none
Brc1ccc(-c2nnc3ccc4ccccc4n23)cc1	none
NC(=O)N1CCCn2c(nc(CNc3ccccn3)cc2=O)C1	none
CC(Oc1ccccc1-c1ccc(-c2ccn[nH]2)cc1)C(N)=O (centres undefined)	none
Fc1ccc(-n2cc(CCCCN3CCC4(CC3)OCc3ccccc34)c3ccccc32)cc1	Tg IFNy HTS -76
CC1(C(=O)NCc2ccc(F)cc2F)CCN(C(=O)COc2ccccc2)CC1	none
COc1cccc(NC2=NCC(=O)N2Cc2ccccc2)c1	none
CN(C)S(=O)(=O)c1ccc2c(c1)cc(C(=O)NCc1ccccc1)n2Cc1ccncc1	none
O=C(Cn1c(=O)cc(C(=O)N2CCCC2)c2ccccc21)Nc1ccc(F)c(Cl)c1	none
COc1ccc(OC)c(S(=O)(=O)Oc2ccccn2)c1	none
Cc1cc(C(=O)Nc2ccc(N3CCOCC3)cc2)nn1C	none
Cc1onc(-c2cccnc2)c1C(=O)NCc1ccc(-c2ncncc2C(=O)N(C)C)cc1	none
CCC(=O)Nc1ccc2c(c1)OC[C@H](C)N(Cc1ccccc1)C[C@H](C)[C@@H](OC)CN(C)C2=O	none
O=C(COc1ccc(Cl)cc1)Nc1c[nH]c(=O)[nH]c1=O	Tg IFNy HTS -106
COC(=O)[C@@H]1C[C@@H](N(C)C)CN1S(=O)(=O)c1c(C)noc1C	none
CC(C)CC1C(=O)N2CCCC2C2(O)OC(NC(=O)C3C=C4c5cccc6[nH]c(Br)c(c56)CC4N(C)C3)(C(C)C)C(=O)N12 (centres undefined)	none
O=C(c1ccc(Cl)cc1)N1CCC2(CC1)COCCN(Cc1ccncc1)C2	none
CC(C)(C)NC(=O)N1CCC(Nc2nccc(C(F)(F)F)n2)CC1	none
Cc1ccc(CN2CCC(CNC(=O)C(C)n3c4ccccc4c4cnn(C)c(=O)c43)C2)cc1 (centres undefined)	Tg IFNy HTS -104
C=CCn1cnc(-c2ccccc2)c1-c1ccc2onc(C)c2c1	none
COc1ccccc1CC(=O)NCCn1cc(-c2ccncc2)c(-c2ccccc2F)n1	none
Cc1ccc(NC(=O)CN2C(=O)CCc3cc(S(=O)(=O)N4CCCCC4)ccc32)cc1Cl	none
CC(=O)N1CCO[C@H]2CN(S(=O)(=O)c3cccs3)CC[C@@H]2C1	none
CC(C)C(NC(=O)C12CC3CC(C1)CC(n1ncnn1)(C3)C2)c1ccc(F)cc1 (centres undefined)	none
CCS(=O)(=O)N1CCC2(CCOCC2COc2ccccn2)CC1 (centres undefined)	none
Cc1ccc2[nH]c(=O)c(Cc3ccccc3)c(O)c2c1	none
Cc1cccc(CNC2=NCCNC23CCN(S(=O)(=O)c2ccc(Cl)s2)CC3)c1	none
O=C(NC(=S)Nc1ccc2c(c1)CCC2)c1ccccc1	none
CC(C)C(=O)NCc1csc(C2CCCN(C(=O)c3ccc(F)c(F)c3)C2)n1 (centres undefined)	none
O=C(CN1C(=O)CCc2cc(S(=O)(=O)N3CCCC3)ccc21)Nc1cccc(Br)c1	Tg IFNy HTS -108

Screens as filed in PubChem BioAssay.
